Laboratory results taken from ChEMBL document CHEMBL1961873, “Compounds: GSK PKIS; Assays: Nanosyn kinase panel” (2012).

Experiments:
[1] = target: Tyrosine-protein kinase Fer (Homo sapiens) (UniProt P16591); conditions: at 1 µM
[2] = target: Tyrosine-protein kinase Fes/Fps (Homo sapiens) (UniProt P07332); conditions: at 0.1 µM
[3] = target: Tyrosine-protein kinase Fes/Fps (Homo sapiens) (UniProt P07332); conditions: at 1 µM
[4] = target: Fibroblast growth factor receptor 1 (Homo sapiens) (UniProt P11362); conditions: at 0.1 µM
Fibroblast growth factor receptor 1 (Homo sapiens), sequence (P11362 22-822 limits assumed): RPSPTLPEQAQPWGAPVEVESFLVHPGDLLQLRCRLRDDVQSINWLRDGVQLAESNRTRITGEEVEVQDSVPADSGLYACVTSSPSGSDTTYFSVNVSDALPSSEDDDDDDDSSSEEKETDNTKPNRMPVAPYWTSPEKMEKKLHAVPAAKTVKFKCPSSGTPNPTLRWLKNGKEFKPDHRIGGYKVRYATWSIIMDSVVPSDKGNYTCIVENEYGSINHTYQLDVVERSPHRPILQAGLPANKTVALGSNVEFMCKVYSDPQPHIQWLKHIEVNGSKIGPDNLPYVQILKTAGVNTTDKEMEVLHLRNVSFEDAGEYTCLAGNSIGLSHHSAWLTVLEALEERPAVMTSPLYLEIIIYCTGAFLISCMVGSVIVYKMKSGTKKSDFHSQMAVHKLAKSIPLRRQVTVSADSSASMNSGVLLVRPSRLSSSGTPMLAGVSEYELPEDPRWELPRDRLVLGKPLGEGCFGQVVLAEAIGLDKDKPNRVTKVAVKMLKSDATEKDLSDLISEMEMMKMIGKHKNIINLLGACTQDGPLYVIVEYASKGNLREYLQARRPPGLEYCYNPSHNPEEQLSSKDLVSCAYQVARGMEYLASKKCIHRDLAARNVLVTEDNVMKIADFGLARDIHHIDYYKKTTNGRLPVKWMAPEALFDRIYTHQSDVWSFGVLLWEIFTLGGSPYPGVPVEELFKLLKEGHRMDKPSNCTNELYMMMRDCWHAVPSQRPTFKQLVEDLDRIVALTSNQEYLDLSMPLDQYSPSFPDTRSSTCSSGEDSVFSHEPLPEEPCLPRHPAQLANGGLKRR

[5] = target: Fibroblast growth factor receptor 1 (Homo sapiens) (UniProt P11362); conditions: at 1 µM
[6] = target: Fibroblast growth factor receptor 2 (Homo sapiens) (UniProt P21802); conditions: at 0.1 µM
Fibroblast growth factor receptor 2 (Homo sapiens), sequence (P21802 22-821 limits assumed): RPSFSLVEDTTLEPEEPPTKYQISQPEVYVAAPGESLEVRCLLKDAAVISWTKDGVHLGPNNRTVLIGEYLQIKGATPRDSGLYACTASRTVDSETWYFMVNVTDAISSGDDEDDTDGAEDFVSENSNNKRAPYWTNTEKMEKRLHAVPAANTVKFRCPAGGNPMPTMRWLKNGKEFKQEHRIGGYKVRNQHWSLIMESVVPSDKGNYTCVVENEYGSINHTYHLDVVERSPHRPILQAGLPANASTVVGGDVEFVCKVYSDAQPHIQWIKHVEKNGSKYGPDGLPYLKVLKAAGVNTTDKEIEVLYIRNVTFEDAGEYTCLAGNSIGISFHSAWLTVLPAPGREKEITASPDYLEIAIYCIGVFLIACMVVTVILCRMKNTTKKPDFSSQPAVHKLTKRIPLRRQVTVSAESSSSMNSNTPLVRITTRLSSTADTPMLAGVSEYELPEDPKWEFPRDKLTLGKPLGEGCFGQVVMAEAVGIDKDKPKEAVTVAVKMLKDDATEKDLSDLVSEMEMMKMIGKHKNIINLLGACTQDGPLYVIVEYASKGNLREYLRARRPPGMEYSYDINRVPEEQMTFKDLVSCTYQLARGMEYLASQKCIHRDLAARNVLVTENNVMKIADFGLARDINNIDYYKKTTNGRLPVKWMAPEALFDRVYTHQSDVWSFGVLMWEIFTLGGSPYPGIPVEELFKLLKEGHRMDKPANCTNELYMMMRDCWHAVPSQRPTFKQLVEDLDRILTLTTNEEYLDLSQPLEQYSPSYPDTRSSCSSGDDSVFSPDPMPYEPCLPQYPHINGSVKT

[7] = target: Fibroblast growth factor receptor 2 (Homo sapiens) (UniProt P21802); conditions: at 1 µM
[8] = target: Fibroblast growth factor receptor 3 (Homo sapiens) (UniProt P22607); conditions: at 0.1 µM
Fibroblast growth factor receptor 3 (Homo sapiens), sequence (P22607 23-806 limits assumed): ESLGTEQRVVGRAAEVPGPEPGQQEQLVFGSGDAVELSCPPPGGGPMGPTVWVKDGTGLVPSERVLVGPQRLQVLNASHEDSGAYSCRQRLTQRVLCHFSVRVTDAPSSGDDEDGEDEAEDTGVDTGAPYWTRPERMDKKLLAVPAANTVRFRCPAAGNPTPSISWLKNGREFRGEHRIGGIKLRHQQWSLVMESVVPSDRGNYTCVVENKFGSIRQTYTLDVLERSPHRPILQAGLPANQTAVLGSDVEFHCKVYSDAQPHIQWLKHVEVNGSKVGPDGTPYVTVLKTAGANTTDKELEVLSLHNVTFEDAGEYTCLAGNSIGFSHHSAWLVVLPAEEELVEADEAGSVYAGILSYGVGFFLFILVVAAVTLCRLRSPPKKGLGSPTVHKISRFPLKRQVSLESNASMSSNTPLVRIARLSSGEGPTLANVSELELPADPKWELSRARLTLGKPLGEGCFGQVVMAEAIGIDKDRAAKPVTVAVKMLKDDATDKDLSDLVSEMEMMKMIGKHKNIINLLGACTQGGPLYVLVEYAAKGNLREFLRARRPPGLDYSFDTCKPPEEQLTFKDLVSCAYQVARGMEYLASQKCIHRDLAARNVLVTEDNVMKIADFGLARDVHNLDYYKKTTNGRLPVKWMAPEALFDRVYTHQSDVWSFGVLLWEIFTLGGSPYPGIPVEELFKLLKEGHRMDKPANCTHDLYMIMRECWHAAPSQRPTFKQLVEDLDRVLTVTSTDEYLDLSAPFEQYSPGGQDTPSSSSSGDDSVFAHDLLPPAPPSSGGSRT

[9] = target: Fibroblast growth factor receptor 3 (Homo sapiens) (UniProt P22607); conditions: at 1 µM
[10] = target: Fibroblast growth factor receptor 4 (Homo sapiens) (UniProt P22455); conditions: at 0.1 µM
Fibroblast growth factor receptor 4 (Homo sapiens), sequence (P22455 22-802 limits assumed): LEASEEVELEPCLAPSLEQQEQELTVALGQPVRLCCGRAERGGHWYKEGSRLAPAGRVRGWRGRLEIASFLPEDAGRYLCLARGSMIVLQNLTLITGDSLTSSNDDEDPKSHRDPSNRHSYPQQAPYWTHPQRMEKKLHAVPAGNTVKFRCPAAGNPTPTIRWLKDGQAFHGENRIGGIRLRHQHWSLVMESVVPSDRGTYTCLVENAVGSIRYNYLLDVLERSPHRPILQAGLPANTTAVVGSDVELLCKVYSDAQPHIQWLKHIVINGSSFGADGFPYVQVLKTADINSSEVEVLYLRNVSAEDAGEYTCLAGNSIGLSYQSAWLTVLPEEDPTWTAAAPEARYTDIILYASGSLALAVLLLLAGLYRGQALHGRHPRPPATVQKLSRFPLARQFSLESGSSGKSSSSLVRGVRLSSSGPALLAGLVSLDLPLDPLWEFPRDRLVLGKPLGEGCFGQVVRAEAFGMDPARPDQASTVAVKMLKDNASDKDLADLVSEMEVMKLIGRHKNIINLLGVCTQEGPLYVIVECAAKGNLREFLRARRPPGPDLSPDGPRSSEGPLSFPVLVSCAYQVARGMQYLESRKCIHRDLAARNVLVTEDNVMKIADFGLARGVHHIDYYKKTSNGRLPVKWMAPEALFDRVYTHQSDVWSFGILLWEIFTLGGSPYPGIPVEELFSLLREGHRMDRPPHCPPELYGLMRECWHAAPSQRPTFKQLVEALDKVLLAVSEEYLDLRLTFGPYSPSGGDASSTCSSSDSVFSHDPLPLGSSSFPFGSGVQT

[11] = target: Fibroblast growth factor receptor 4 (Homo sapiens) (UniProt P22455); conditions: at 1 µM
[12] = target: Tyrosine-protein kinase Fgr (Homo sapiens) (UniProt P09769); conditions: at 0.1 µM
[13] = target: Tyrosine-protein kinase Fgr (Homo sapiens) (UniProt P09769); conditions: at 1 µM
[14] = target: Vascular endothelial growth factor receptor 1 (Homo sapiens) (UniProt P17948); conditions: at 0.1 µM
[15] = target: Vascular endothelial growth factor receptor 1 (Homo sapiens) (UniProt P17948); conditions: at 1 µM
[16] = target: Receptor-type tyrosine-protein kinase FLT3 (Homo sapiens) (UniProt P36888); conditions: at 0.1 µM
[17] = target: Receptor-type tyrosine-protein kinase FLT3 (Homo sapiens) (UniProt P36888); conditions: at 1 µM
[18] = tested on: T1, Receptor-type tyrosine-protein kinase FLT3 (Homo sapiens), P36888 [D835Y]; conditions: at 0.1 µM
T1 sequence (whole entry): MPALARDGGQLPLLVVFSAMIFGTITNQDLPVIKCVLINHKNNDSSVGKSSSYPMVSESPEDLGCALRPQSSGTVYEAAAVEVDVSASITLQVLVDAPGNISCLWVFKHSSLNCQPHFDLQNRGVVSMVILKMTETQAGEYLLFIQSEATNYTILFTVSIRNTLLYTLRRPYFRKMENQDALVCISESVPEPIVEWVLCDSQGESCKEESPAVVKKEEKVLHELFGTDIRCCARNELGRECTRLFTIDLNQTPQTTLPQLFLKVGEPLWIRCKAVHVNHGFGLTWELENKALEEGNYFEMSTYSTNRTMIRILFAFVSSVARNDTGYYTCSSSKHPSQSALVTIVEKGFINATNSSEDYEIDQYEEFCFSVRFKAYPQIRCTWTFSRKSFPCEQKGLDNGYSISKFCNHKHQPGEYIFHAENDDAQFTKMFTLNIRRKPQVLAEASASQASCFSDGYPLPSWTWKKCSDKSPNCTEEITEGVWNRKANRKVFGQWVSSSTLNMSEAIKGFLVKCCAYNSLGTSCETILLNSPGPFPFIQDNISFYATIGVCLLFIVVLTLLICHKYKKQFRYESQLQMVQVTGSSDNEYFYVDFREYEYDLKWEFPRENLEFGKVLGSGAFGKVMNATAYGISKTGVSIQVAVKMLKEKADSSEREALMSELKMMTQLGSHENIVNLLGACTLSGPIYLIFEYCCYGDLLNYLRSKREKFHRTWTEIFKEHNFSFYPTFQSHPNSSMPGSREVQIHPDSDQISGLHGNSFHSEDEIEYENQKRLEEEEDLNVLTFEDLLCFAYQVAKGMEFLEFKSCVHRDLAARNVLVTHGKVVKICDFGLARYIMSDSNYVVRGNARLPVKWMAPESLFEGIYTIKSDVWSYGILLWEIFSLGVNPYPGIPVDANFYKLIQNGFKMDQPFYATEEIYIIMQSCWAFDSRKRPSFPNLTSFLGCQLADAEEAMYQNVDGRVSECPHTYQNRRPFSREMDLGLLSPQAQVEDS

[19] = target: Non-receptor tyrosine-protein kinase TYK2 (Homo sapiens) (UniProt P29597); conditions: at 1 µM;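 further: values are mean percent inhibition of TYK2 kinase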
[20] = target: T2, Tyrosine-protein kinase receptor TYRO3 (Homo sapiens) (UniProt Q06418); conditions: at 0.1 µM;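 further: reported percentages are averaged inhibition values of TYRO3 kinase activity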
T2 sequence (whole entry): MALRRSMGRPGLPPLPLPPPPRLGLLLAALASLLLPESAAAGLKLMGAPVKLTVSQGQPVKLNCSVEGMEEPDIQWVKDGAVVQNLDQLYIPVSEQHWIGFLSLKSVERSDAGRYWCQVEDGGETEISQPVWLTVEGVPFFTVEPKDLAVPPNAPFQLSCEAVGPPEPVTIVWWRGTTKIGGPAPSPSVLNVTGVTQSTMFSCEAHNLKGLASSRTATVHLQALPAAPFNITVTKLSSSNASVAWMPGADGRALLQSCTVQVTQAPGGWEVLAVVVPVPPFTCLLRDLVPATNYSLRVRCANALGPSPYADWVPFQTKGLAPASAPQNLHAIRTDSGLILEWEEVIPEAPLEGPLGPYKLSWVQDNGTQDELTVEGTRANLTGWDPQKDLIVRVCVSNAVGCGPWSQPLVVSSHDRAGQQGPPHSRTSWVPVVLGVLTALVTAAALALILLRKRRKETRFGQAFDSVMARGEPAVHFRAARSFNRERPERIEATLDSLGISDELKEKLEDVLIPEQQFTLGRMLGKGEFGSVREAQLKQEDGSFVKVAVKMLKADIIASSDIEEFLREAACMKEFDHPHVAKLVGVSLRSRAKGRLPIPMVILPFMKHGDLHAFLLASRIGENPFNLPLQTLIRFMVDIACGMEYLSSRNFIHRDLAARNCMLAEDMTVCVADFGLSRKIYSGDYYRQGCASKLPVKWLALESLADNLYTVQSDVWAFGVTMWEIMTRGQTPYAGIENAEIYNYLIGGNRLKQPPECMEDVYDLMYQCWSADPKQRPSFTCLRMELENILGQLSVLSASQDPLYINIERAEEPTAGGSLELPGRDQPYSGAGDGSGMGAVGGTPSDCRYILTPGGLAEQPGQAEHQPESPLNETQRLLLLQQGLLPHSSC

Tyrosine-protein kinase Fer (Homo sapiens), sequence (P16591 whole entry, looked up): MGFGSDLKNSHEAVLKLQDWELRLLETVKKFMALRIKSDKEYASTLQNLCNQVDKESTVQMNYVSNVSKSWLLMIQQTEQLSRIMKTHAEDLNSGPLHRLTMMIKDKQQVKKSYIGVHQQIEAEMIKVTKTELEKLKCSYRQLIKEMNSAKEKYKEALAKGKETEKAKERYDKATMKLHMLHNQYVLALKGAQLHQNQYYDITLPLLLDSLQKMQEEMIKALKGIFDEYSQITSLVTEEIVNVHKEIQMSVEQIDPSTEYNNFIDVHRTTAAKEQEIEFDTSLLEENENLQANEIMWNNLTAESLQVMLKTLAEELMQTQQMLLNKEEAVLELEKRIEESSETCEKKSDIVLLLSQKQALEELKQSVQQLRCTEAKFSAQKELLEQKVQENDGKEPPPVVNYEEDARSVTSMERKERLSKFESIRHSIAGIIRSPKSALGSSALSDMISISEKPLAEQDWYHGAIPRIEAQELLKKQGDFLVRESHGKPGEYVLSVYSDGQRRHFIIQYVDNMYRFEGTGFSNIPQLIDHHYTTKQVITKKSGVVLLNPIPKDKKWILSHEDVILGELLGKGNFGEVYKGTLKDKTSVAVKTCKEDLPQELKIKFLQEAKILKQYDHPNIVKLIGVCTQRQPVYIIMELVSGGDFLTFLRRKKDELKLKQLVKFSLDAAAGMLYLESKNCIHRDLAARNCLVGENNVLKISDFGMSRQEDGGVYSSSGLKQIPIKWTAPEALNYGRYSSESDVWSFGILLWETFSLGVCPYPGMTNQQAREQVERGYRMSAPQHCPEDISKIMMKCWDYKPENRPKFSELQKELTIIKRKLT
Tyrosine-protein kinase Fes/Fps (Homo sapiens), sequence (P07332 whole entry): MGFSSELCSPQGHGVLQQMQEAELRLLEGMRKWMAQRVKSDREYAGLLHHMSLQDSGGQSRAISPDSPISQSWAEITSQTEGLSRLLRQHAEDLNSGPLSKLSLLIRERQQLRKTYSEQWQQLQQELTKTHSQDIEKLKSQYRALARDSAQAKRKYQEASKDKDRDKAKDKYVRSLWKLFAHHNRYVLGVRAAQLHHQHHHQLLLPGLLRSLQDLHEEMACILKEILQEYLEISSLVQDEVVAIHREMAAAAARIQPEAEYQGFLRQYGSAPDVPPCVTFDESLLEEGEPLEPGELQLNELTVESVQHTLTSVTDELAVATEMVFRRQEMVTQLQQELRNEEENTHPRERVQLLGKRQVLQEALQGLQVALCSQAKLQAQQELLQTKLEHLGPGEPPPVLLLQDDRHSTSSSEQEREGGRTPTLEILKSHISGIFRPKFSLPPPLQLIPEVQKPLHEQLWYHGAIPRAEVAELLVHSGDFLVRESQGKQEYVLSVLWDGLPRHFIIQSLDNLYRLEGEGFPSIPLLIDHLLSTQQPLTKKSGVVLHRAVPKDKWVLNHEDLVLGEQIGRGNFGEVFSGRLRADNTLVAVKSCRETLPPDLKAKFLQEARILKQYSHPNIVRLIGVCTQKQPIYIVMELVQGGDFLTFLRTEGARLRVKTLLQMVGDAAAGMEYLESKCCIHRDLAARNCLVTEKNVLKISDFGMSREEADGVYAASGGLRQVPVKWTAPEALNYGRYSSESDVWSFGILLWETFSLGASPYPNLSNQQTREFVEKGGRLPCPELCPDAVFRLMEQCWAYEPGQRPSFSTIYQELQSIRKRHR

Row | SMILES | inhibition [1] [%] | inhibition [2] [%] | inhibition [3] [%] | inhibition [4] [%] | inhibition [5] [%] | inhibition [6] [%] | inhibition [7] [%] | inhibition [8] [%] | inhibition [9] [%] | inhibition [10] [%] | inhibition [11] [%] | inhibition [12] [%] | inhibition [13] [%] | inhibition [14] [%] | inhibition [15] [%] | inhibition [16] [%] | inhibition [17] [%] | inhibition [18] [%] | inhibition [19] [%] | inhibition [20] [%]
1 | CCn1c(-c2nonc2N)nc2c(C#CC(C)(C)O)nc(O[C@@H](CN)c3ccccc3)cc21 | 11.6 | -0.28 | 5.21 | -5.77 | 6.16 | 0.17 | 1.12 | -1.56 | -0.33 | 0.28 | 1.13 | 3.54 | 28.6 | 36.1 | 79.8 | -2.74 | -0.29 | 2.74 | 1.49 | 0.32
2 | COc1cc2c(cc1Nc1nc(Nc3ccsc3C(N)=O)c3cc[nH]c3n1)N(C(=O)CN(C)C)CCC2 | 81.6 | 77.9 | 86.8 | -0.88 | -1.8 | 1.41 | 0.97 | 0.66 | 2.61 | -1.12 | 1.79 | 7.89 | 10.7 | -1.61 | 1.49 | -1.64 | 1.45 | -8.75 | -1.13 | 
3 | CCn1c(-c2nonc2N)nc2c(C#CCN)ncc(OCCCN)c21 | 6.76 | -1.95 | -1.62 | -2.75 | 2.12 | -1.49 | 0.4 | -4.55 | -3.83 | -2.34 | 0.77 | 5.41 | 1.7 | 0.25 | 0.93 | 1.97 | 0.52 | 2.12 | 5.33 | -0.44
4 | NS(=O)(=O)c1ccc(N/C=C2\C(=O)Nc3ccc4ncsc4c32)cc1 | 13.1 | 3.55 | 7.01 | 5.4 | 32.8 | 18.8 | 53.3 | 17.1 | 56.7 | 1.61 | 5.81 | 2.87 | 21.6 | 7.41 | 50.6 | 32.8 | 79.5 | 40.4 | 41 | 3.07
5 | Nc1nonc1-c1nc2cnccc2n1C1CCCCC1 | 1.83 | -2.28 | -1.92 | -7.32 | -4.22 | -6.69 | -0.47 | -2.79 | -2.23 | -1.75 | -1.15 | -0.56 | 6.63 | -1 | 4.33 | -0.01 | 4.32 | 3.29 | 6.77 | -1.27
6 | Fc1ccc(-c2ncn(C3CCNCC3)c2-c2ccnc(Oc3ccccc3)n2)cc1 | 0.16 | 1.02 | 1.03 | -5.35 | -7.09 | -0.63 | -3.24 | -1.57 | -4.55 | -2.7 | -3.96 | 1.86 | 4.87 | 1.35 | 2.72 | -0.44 | 0.52 | -4.18 | -4.41 | 1.92
7 | NS(=O)(=O)c1ccc(-c2ccc3c(NC(=O)C4CC4)n[nH]c3c2)cc1 | -0.03 | 1.35 | 2.53 | 2.31 | 7.63 | 7.91 | 6 | 3.47 | 5.72 | 0.67 | -0.07 | 1.76 | 6.23 | 0.3 | 1.37 | -1.65 | 3.53 | 2.16 | -4.76 | 3.34
8 | NC(=O)c1sc(-n2cnc3cc(C(F)(F)F)ccc32)cc1OCc1ccccc1Br | 6.44 | 2.76 | 1.99 | -2.05 | 1.74 | 2.24 |  | 1.69 | 2.38 | 2.01 | -0.34 | 2.13 | 2.99 | -0.46 | -0.01 | 0.18 | 3.13 | -3.16 | -3.05 | 1.7
9 | COc1cc(C=NNc2ncnc3c2cnn3Cc2ccccc2)ccc1O | 4.33 | -4.54 | -3.75 | -3.93 | -5.25 | -7.09 | -2.01 | -3.23 | -2.85 | -3.36 | 4.03 | 11.8 | 52.1 | -1.46 | 1.82 | -1.99 | -1.02 | -4.43 | -1.56 | -1.07
10 | COc1cccc(COc2cc(-n3cnc4ccccc43)sc2C(N)=O)c1 | 3.72 | 0.11 | 0.56 | -3.37 | -0.23 | -0.92 | 3.02 | -1.31 | 0.24 | -1.48 | 1.25 | 1.93 | 1.54 | -2.33 | -0.83 | -1.3 | -4.17 | -9.33 | -0.53 | -0.84
11 | COc1cccc(-n2ncc3c(N/N=C/c4ccncc4)ncnc32)c1 | 11.7 | 3.38 | 5.85 | 4.8 | 8.02 | 4.98 | 14.5 | 7.39 | 11.9 | 1.99 | 7.56 | 29 | 70 | 1.64 | 27.6 | 7.06 | 28.3 | 11.5 | 0.71 | 8.97
12 | CCn1c(-c2nonc2N)nc2c(C#CC(C)(C)O)ncc(OC[C@@H]3CCCN3)c21 | 0.7 | 2.01 | 4.12 | -0.74 | 0.08 | -1.27 | 0.8 | -3.24 | 0.67 | 2.54 | 2.23 | 1.47 | 2.16 | 1.39 | 17.4 | -1 | -0.61 | -6.46 | -1.89 | -1.01
13 | Cc1cc(-c2ccco2)cc(C)c1/C=C/c1cncc(-c2nn[nH]n2)c1 | 7.85 | 1.75 | 1.63 | -0.88 | 2.5 | 1.69 | 1.54 | -0.36 | 3.17 | 1.4 | 1.04 | 3.13 | 6.29 | -0.74 | 1.77 | 1.31 | 1.79 | -3.95 | 2.63 | 0.37
14 | CCn1c(-c2nonc2N)nc2c(C#CC(C)(C)O)ncc(OCC3CCNCC3)c21 | 6.84 | 2.17 | 4.04 | -2.34 | -0.27 | -1.71 | 3.89 | 1.17 | -1.22 | -6.83 | -3.68 | 5.04 | 4.9 | 2.92 | 23.5 | -0.18 | 4.4 | 3.83 | 1.52 | 2.77
